# Only some compounds are listed: those with a hit (about 1.2% of all), similar ones and a draw of the others.
# FadD28 FP inh = blocks FadD28 binding to the bisubstrate probe; fluorescence polarization; inhibition, % at 12.5 µM; hit rate 0.22% among 360,000; AID 588549; in the data active = inhibition above about 8.5%, passing the limit was not always enough; inconclusive = no clear call, values can overlap the other calls
# PrP 5UTR inh = suppresses PrP 5' UTR mRNA reporter expression; inhibition, % (test concentration not listed); cell-based PrP 5' UTR mRNA reporter, plate reader; hit rate 0.35% among 340,000; in the data active = inhibition above about 52%; also: 0 = median of the neutral control wells
# SSB-PriA inh = inhibitors of Klebsiella pneumoniae PriA binding to SSB C-terminal tail | AlphaScreen SSBct-PriA binding, biotinylated peptide | inhibition, % at 33 µM | hit rate 0.6% among 430,000 | AID 1272365; in the data active = inhibition mostly above about 37%, no sharp cut-off; inactive = mostly below about 20%;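 also: plate controls were negative control peptide for no effect and reference peptide for full effect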
# PrPC TRFRET = reduces human prion protein on the cell surface; P04156; cell surface PrPC, TR-FRET read-out; inhibition, % at 13.8 µM; hit rate 0.43% among 370,000; AID 720596; in the data active = inhibition above about 24%; also: 0% = median of the test wells and 100% = reference compound wells
# Rv3671c protease = inhibitors of M. tuberculosis serine protease Rv3671c; P9WHR9; inhibition, % at 5.96 µM; hit rate 0.048% among 320,000; AID 2606; in the data active = inhibition above about 38%;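 also: extracellular domain of Rv3671c used as enzyme; 0% = enzyme with DMSO and 100% = no enzyme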
# Target sequence (P9WHR9 whole entry, looked up, the tested form may be a part): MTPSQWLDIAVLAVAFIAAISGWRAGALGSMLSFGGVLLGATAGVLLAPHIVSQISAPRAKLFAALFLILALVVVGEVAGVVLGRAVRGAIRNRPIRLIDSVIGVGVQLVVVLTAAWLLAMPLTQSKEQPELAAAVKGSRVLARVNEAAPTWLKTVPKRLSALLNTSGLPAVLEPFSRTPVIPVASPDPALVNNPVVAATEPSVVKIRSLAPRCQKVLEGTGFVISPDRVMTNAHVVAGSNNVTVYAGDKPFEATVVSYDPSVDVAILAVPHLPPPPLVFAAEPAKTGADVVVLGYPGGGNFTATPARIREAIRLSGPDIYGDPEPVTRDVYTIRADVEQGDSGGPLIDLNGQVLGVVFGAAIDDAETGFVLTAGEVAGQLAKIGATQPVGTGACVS
# Mtb UGM inh = blocks M. tuberculosis UGM enzyme | P9WIQ1 | purified UGM, fluorescence polarization probe displacement | inhibition, % at 10 µM | hit rate 0.06% among 320,000; in the data active = inhibition above about 10%, passing the limit was not always enough; inconclusive = no clear call, values can overlap the other calls
# * = called active by the depositor; ? = inconclusive; . = no result shown; ! = a repeat was not active.
SMILES,FadD28 FP inh,PrP 5UTR inh,SSB-PriA inh,PrPC TRFRET,Rv3671c protease,Mtb UGM inh
O=C(Cn1ccccc1=S)c1ccc(Cl)c(Cl)c1,-3,.,-2,-3,0,-3
Cc1cc(C)c(C(=O)CSc2cccc3cccnc23)cc1C,.,.,59*,.,.,.
Cc1ccc(NC(=O)c2nc(NCc3cccnc3)ncc2Cl)cc1,.,.,-20,.,.,.
COCCN1CCCc2ccc(NS(=O)(=O)c3ccccc3Cl)cc21,.,.,21,.,.,.
Nc1ccc(C(=O)O)c(O)c1,16*!,-18,1,-3,6,-3
COc1cccc(C(=O)NCCNc2ccc(Nc3ccccn3)nn2)c1OC,.,.,1,.,.,.
O=C(Cc1ccccc1Cl)NCCn1ccnc1-c1ncccn1,.,.,1,.,.,.
CSc1ccccc1OCc1cc(C(=O)N2CCN(c3ccccc3)CC2C)no1 (centres undefined),-3,-55,-11,-7,-3,0
Oc1ccc(CN2CCN(Cc3ccccc3)CC2)c2cccnc12,0,-1,103*,0,8,4
Cc1cc(C)c2c(c1)c(-c1ccccc1)c(-c1ccccc1)n2C[C@@H](O)CNC1CCCC1,.,.,45*,.,.,.
CN1/C(=C/C(=S)NC(=O)C2(C)CC2(Cl)Cl)C(C)(C)c2ccccc21 (centres undefined),-5,-6,71*,18,-16,4
CC(=O)N1CCc2cc(S(=O)(=O)Nc3ccc(C)cc3C)ccc21,.,-14,-12,12,-1,0
Cc1cccc(NC(=O)NCCCn2ccnc2)c1,.,.,24,.,.,.
Cc1oncc1C(=O)NCCn1ccnc1-c1ncccn1,.,.,46*,.,.,.
On1ccccc1=S,-3,-37,-14,42*,-5,-3
CC(Nc1cccc2ccccc12)C(=O)NN=Cc1ccccn1 (centres undefined),.,.,85*,.,.,.
Cc1nc(-c2ccccn2)n[nH]1,.,.,99*!,.,.,.
O=C(/C=C\c1ccccc1)NNC(=O)c1cccn(Cc2ccc(F)cc2)c1=O,.,.,-3,.,.,.
C#CCOCCOCCOCCNc1nc(N2CCN(C(=O)CCCCCCCCCCNC(=O)[C@H]([C@@H](C)CC)n3cc(CCCCN=C(N)N)nn3)CC2)nc(N2CCN(C(=O)CCCCCCCCCCNC(=O)[C@@H]([C@H](C)O)n3cc(C)nn3)CC2)n1,15*,-49,10,.,-26,0
COCCCn1c(=C(C#N)C(=O)Nc2ccc(C(=O)O)cc2)s/c(=C/c2cccc(OC)c2OC)c1=O,.,.,-5,.,.,.
CC1(c2ccccc2)NC(=O)N(CC(=O)Nc2nc(-c3ccccn3)cs2)C1=O (centres undefined),-1,-5,75*,4,-9,2
Clc1cc2cccnc2c2ncccc12,.,-9,99*,16,0,0
C/C(=N\NC(N)=O)c1ccc(Cl)cc1,-1,-6,.,4,-3,3
O=C(N/N=C\c1c(O)ccc2ccccc12)c1cc(-c2cccc([N+](=O)[O-])c2)n[nH]1,.,.,-11,.,.,.
Cc1ccc(NC(=O)C(NC2CCCc3ccccc32)c2ccccc2)c([N+](=O)[O-])c1 (centres undefined),-2,-9,46*,-3,-3,3
SMILES,FadD28 FP inh,PrP 5UTR inh,SSB-PriA inh,PrPC TRFRET,Rv3671c protease,Mtb UGM inh
CS(=O)(=O)N(CC(=O)N1CCN(Cc2ccccc2)CC1)c1ccccc1F,-2,-28,52*,1,-2,2
COc1ccc(CN2C(=O)NC(=O)/C(=C/c3ccc([N+](=O)[O-])s3)C2=O)cc1,33*,-9,9,-9,-9,-2
CN(C)NC(=S)Nc1ccc2nc(-c3ccccn3)c(-c3ccccn3)nc2c1,-4,-12,79*,-12,8,0
Cc1cc(C(=O)CSc2nc(N)cc(=O)[nH]2)c(C)n1CC1CCCO1 (centres undefined),-3,-17,3,0,6,0
O=C1CC(Sc2nnc(-c3ccccc3)o2)C(=O)N1c1ccccc1 (centres undefined),-1,-22,-10,6,1,-1
Cc1c(NC(=O)CSc2ncnc3sc4c(c23)CCC(C)C4)c(=O)n(-c2ccccc2)n1C (centres undefined),.,.,-15,.,.,.
CCc1c(C)nc(-n2nc(C)cc2N)[nH]c1=O,.,.,93*,.,.,.
CN(C)CCN(C(=O)c1cccc2ccccc12)c1nc2cc3c(cc2s1)OCO3,-2,-10,47*,-7,2,3
O=C(N/N=C\c1ccncc1)c1cc(C2CC2)[nH]n1,.,.,-4,.,.,.
COc1cccc(NC(=O)C[C@@H]2Nc3cc(C)c(C)cc3NC2=O)c1,.,.,-13,.,.,.
CC(C)(C)CC(C)(C)NC(=S)Nc1ccc2nc(-c3ccccn3)c(-c3ccccn3)nc2c1,-7,-14,-1,3,1,-2
Cc1ccc(Cl)c2c(N=Nc3ccccc3)c(O)[nH]c12,-2,-75,-13,-2,.,11*
CCc1c(C)nc(SCC(=O)Nc2ccc(Br)cc2)[nH]c1=O,-1,15,101*,1,-1,2
CCCN1CCCc2cc(CCNS(=O)(=O)c3ccc(F)c(Cl)c3)ccc21,.,.,47*,.,.,.
CSc1cccc(NC(=O)C(=O)NC[C@H](O)c2ccoc2)c1,.,.,-3,.,.,.
Cc1cc(NC(=O)Cc2ccc(C(C)C)cc2)n(C(C)C)n1,.,.,5,.,.,.
CC1Cc2cc(C(O)=C3C(=O)C(=O)N(Cc4cccnc4)C3c3cccc(O)c3)ccc2O1 (centres undefined),.,.,4,.,.,.
Cn1cnc(S(=O)(=O)N2CCC(S(=O)(=O)Cc3ccco3)CC2)c1,.,.,68*,.,.,.
O=S(=O)(NCC[C@H](O)c1cccs1)C1CC1,.,.,-17,.,.,.
C(=NNc1nc2ccccc2[nH]1)c1ccccn1,.,.,1,.,.,.
COc1ccccc1NC(=O)Nc1ccc(-n2nnn(C)c2=O)cc1,.,.,4,.,.,.
Cc1ccc(/C(N)=N/OC(=O)N2c3ccccc3Sc3ccccc32)cc1,-10,-36,.,-5,3,-3
O=[N+]([O-])c1ccc(C=Nc2cccc3ccccc23)s1,-5,-44,53*,.,-28,0
N#Cc1ccsc1NC(=O)CCOc1ccccc1,.,.,-9,.,.,.
COC(=O)C1=C(c2cccc(OCc3ccccc3)c2)C[C@@H]2CC[C@H]1N2C(=O)NCc1ccc(N(C)C)cc1,-6,-26,56*,10,1,-5
SMILES,FadD28 FP inh,PrP 5UTR inh,SSB-PriA inh,PrPC TRFRET,Rv3671c protease,Mtb UGM inh
O=S(=O)(c1ccc(Br)cc1)N1CCS[C@H](c2cc(F)ccc2F)CC1,.,.,-3,.,.,.
COc1ccc(/C=C/C(=O)Nc2ccccc2C(N)=O)cc1OC,.,.,7,.,.,.
Cc1ccc(S(=O)(=O)N2CCOCC2)cc1NC(=O)CNCc1ccccn1,-2,-21,44*,-6,7,0
COc1ccccc1NC(=O)c1ccccc1Br,.,.,-16,.,.,.
O=C(Nc1ccc(Cl)cc1)c1cc(Br)ccc1OCC(=O)N1CCOCC1,0,4,44*,2,-13,0
C=C1Nc2ccccc2N(CC(=O)Nc2nc(-c3ccccn3)cs2)C1=O,.,.,57,.,.,.

# Compound activity as filed in PubChem BioAssay.
